In the library only some 4.7% were active in any assay of this set; here they are far more common.
TRHR agonist: agonists of human TRH receptor. hit rate 0.18% among 360,000. TRHR cells, calcium flux fluo-8, FDSS agonist mode. P34981. activation, % at 2 µM
Target sequence (P34981 whole entry, looked up): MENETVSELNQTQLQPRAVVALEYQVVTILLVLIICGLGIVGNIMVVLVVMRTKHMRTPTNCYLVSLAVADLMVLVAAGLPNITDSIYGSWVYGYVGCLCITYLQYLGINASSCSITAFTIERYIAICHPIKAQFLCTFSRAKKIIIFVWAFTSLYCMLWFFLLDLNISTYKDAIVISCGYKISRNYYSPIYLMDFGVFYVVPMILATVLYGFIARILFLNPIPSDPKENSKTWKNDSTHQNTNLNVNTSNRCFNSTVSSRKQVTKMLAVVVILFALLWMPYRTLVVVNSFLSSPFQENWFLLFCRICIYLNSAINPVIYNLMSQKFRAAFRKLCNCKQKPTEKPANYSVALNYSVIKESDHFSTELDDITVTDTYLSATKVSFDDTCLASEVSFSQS
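Steps: seed TRHR cells overnight; add fluo-8 no-wash Ca dye, RT 30 min–1.5 h; record 10 s baseline; pin-transfer compounds; monitor fluorescence 1 cycle/s for the agonist window. Calcium increases flag candidate agonists.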
D1 antagonist: human D1 dopamine receptor antagonism; P21728; HEK293 TREx D1 cells, calcium flux, dopamine EC80; stronger effect = lower value; activity change, negative = inhibition, % at 10 µM; hit rate 3.2% among 360,000; in the data active = activity change below about -30%
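HEK293 T-REx cells expressing inducible, force-coupled D1 receptor; no-wash Ca dye, 30–90 min RT. Cmpd → 180 s read at 1 Hz → EC80 DA → 180 s read.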
D1 PAM: potentiators of human D1 dopamine receptor; HEK293 TREx D1 cells, calcium flux, dopamine EC20 potentiation; hit rate 0.036% among 360,000; potentiation, % at 10 µM; AID 504651; P21728; in the data active = potentiation above about 30%
D1 agonist: human D1 receptor agonism; hit rate 1% among 360,000; AID 504660; HEK293 T-REx D1 cells, calcium flux, agonist mode; activation, % at 2 µM
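Tetracycline-induced HEK293 TREx D1 cells, force-coupled to calcium signalling, were dye-loaded with a no-wash calcium kit. Compound was pin-added after a 10 s baseline. Fluorescence was read kinetically at 1 cycle/s for 180 s, with calcium rises flagged as agonism.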
TRHR PAM: TRH receptor (human) allosteric enhancement; TRHR cells, fluo-8 calcium fluorescence, EC20 TRH enhancement; enhancement, % at 2 µM; hit rate 0.66% among 360,000; in the data active = enhancement above about 30%
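TRHR-expressing cells loaded with fluo-8 calcium dye were read kinetically (ex 480/em 530) during compound addition, then stimulated with an EC20 of TRH (10 nM final). Enhancement of the Gq-mediated intracellular calcium response was scored.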
Hits are given with their value; - = inactive; . = not tested or not shown. Cut-off read from the data, not from the text of the source, unless noted: active = activation above about 30%; inactive = the rest.

SMILES	TRHR agonist	D1 antagonist	D1 PAM	D1 agonist	TRHR PAM
Cc1ccc(-n2nc3c(=O)n(CCCC(=O)NCCc4ccccc4)nc(C)c3c2C)cc1	-	-	-	-	-
O=S(=O)(c1ccc2c(c1)OCO2)N1CCN(S(=O)(=O)c2c(F)cccc2F)CC1	-	-	-	-	-
OCCCCNCc1ccc(OCc2ccc(Cl)cc2)cc1	-	-51	-	-	-
CCOC(=O)C1(CCOc2ccccc2)CCN(Cc2ccc(O)c(OC)c2)CC1	-	-	-	-	-
O=C(Nc1ccc(Cc2ccncc2)cc1)c1ccc(S(=O)(=O)N2CCCC2)cc1	-	-39	-	-	-
Cc1ccc(-n2nc3c(=O)n(CC(=O)NCc4ccco4)nc(C)c3c2C)cc1	-	-34	-	-	-
COc1cc2c(C(=O)NCc3ccc4c(c3)OCO4)cn(C)c(=O)c2cc1OC	-	-31	-	-	-
CCn1ncc(C2=NOC(C(=O)NCC(C)C)C2)c1C (centres undefined)	-	-	-	-	-
CC(NC(=O)c1cc2cc(F)ccc2[nH]1)c1ccccc1 (centres undefined)	-	-55	-	-	-
S=C(Nc1ccccc1Cl)NC1CC2CCCC(C1)N2C1CC1 (centres undefined)	-	-54.1	-	-	-
Cc1ccc(S(=O)(=O)N2CCOCC2)cc1NC(=O)COC(=O)Cn1c(C)csc1=O	-	-31	-	-	-
O=C(NCCCn1ccnc1)c1cc(-c2ccc(Cl)cc2)nc2ccccc12	-	-39	-	-	-
O=C(CSc1nc(=O)n(Cc2ccncc2)c2c1CCC2)Nc1ccccc1	-	.	-	-	-
CCn1c(N2CCN(CC(=O)c3ccc(OC)cc3)CC2)nc2ccccc21	-	-50.1	-	-	-
COc1cc(CN2CCN(C(=O)c3ccc(-c4ccccc4)cc3)CC2)cc(OC)c1OC	-	-	-	-	33
CCc1cccc(C)c1NC(=O)CCS(=O)(=O)c1ccc2c(c1)oc(=O)n2C	-	-	-	-	-
O=C(CSc1ccc2nnc(-c3ccccn3)n2n1)Nc1ccccc1	-	-	-	-	-
O=C(Cn1cccn1)N1CCCC(N2CCN(c3cccc(C(F)(F)F)c3)CC2)C1 (centres undefined)	-	-	-	-	-
CCOc1ccc(-n2c(CCC(=O)O)ccc2-c2ccc(Br)cc2)cc1	-	-	-	-	32.9
CC(OC(=O)CCCN=C1NS(=O)(=O)c2ccccc21)C(=O)Nc1ccc(F)c(F)c1F (centres undefined)	-	-	-	33	-
Cc1ccc(S(=O)(=O)NC(Cc2ccccc2)C(=O)O)cc1 (centres undefined)	-	-	-	-	-
C=CCOc1cccc(CNCc2ccncc2)c1	-	-34.9	-	-	-
CC1CCc2onc(C(=O)Nc3ccc(Cl)cc3)c2C1 (centres undefined)	-	-	-	-	-
C=CCNC(=O)c1ccc(C2SCC(=O)N2Cc2ccccc2)cc1 (centres undefined)	-	-	-	-	-
O=[N+]([O-])c1cc(Cl)c(O)c2ncccc12	-	-	-	-	-
SMILES	TRHR agonist	D1 antagonist	D1 PAM	D1 agonist	TRHR PAM
Cc1cccc(OCC(=O)NNC(=O)c2cc3ccccc3oc2=O)c1	-	-	-	-	-
Cn1nnnc1Sc1ncnc2scc(-c3cccc(N)c3)c12	-	-	-	-	-
Cc1c(NS(=O)(=O)c2ccc(C(=O)NCc3ccc(F)cc3)cc2)c(=O)n(-c2ccccc2)n1C	-	-36	-	-	-
COc1ccc(CCN2C(=O)CN=C2Nc2ccc(F)cc2)cc1OC	-	-39	-	-	-
Cc1ccc(S(=O)(=O)c2cc3c(=O)n4cccc(C)c4nc3n(Cc3ccco3)c2=N)cc1C	-	-	-	-	-
CCOc1ccc(CCNC(=O)COC(=O)c2ccc(S(C)(=O)=O)cc2)cc1OCC	-	-	-	-	-
COCCN1C(=O)/C(=C/c2ccc(N3CCCC3)cc2)SC1=S	44	-	-	258	-
COc1ccccc1Nc1ccncc1[N+](=O)[O-]	-	-48	-	-	-
CCCC(=O)NCc1nc2cccnc2n1Cc1ccc(F)cc1	-	-	-	-	-
CC(C)CNC1CCS(=O)(=O)C1 (centres undefined)	-	-	-	-	-
CCc1ccccc1NC(=O)Nc1cccc(F)c1	-	-42	-	-	-
CN1CCN(C(=O)CCCN2C(=O)/C(=C/c3ccc(Cl)cc3)SC2=S)CC1	-	-61	-	-	-
Cc1cc(NC(=O)CN2C(=O)C(C)(C)c3ccccc32)ccc1Br	-	-	-	-	-
COc1ccc(CN2COc3ccc4c(-c5ccccc5)cc(=O)oc4c3C2)cc1	-	-	-	-	-
CCC1CCCCN1CCNC(=O)C1CCN(S(=O)(=O)c2cccc3nsnc23)CC1 (centres undefined)	-	-	35	-	-
CC(C)c1ccccc1NC(=O)CSc1nnc(COc2ccccc2Cl)o1	-	-	-	38	-
COc1cccc(NC(=O)CN2C(=O)NC3(CCCc4ccccc43)C2=O)c1 (centres undefined)	-	-	-	-	-
Fc1ccccc1-c1nnc2ccc3ccccc3n12	-	-	-	-	36.4
COc1cc2c(cc1OC)C1O[C@](c3ccsc3)(C2)OC2=C1C(=O)CC(C)(C)C2	-	-	-	-	-
COc1ccc(-n2c(=O)c3c4c(sc3n(CC(=O)N3CCCCC3C)c2=O)CCC4)c(OC)c1 (centres undefined)	-	-71	-	-	-
COc1cccc(CNC(=O)c2cccc(NC(=O)CC3SC(N4CCCCC4)=NC3=O)c2)c1 (centres undefined)	-	-	-	-	36
CC(C)c1ccc(N(CC(=O)NCCSCc2ccco2)S(C)(=O)=O)cc1	-	-61	-	-	-
Cc1c(C#N)c(N)nc2c3c(sc12)NC(=O)CC3c1ccccc1 (centres undefined)	-	-	-	-	36
CCOc1ccc(C2C(C(=O)Nc3ccccc3OC)=C(C)Nc3c(C(=O)Nc4cccc(C)c4)cnn32)cc1 (centres undefined)	-	-	-	-	-
CCOc1ccccc1NC(=O)CCNS(=O)(=O)c1ccc2c(c1)CCN2C(=O)C1CC1	-	-	-	-	-
SMILES	TRHR agonist	D1 antagonist	D1 PAM	D1 agonist	TRHR PAM
CCC(=O)OCC(=O)c1c(N)n(Cc2ccccc2)c(=O)n(C)c1=O	-	-	-	-	-
Cc1ccc(OCc2nc(-c3cccnc3)no2)cc1C	-	-	-	-	-
Cc1cccc(-c2nc3cc(NC(=O)COc4ccccc4F)ccc3o2)c1	-	-	-	-	-
COc1cc(NC(=O)c2cc3ccccc3cc2O)c(OC)cc1Cl	-	-58	-	-	-
Cc1cc(F)c(F)c(C(=O)N2CCCCC2C)c1Cl (centres undefined)	-	-31	-	-	-
Cc1c(C(=O)NCc2ccccc2CN2CCCC2)oc2ccccc12	-	-43.4	-	-	-
CCN1CCN(c2cc(=O)n(C3CCCCC3)c(=O)[nH]2)CC1	-	-	-	-	34

Source: PubChem (National Center for Advancing Translational Sciences (NCATS))
